SW480 rereplic: induces DNA re-replication in SW480 colon adenocarcinoma cells | SW480 DNA re-replication, Hoechst DNA content imaging, 48 h | Potency, µM (series often up to 46.1 µM), for the others: top-dose re-replication activation, usual class: activators | actives 1.8% (n = 340,000) | AID 624297; further: % of control where 0% means no effect; nearly all actives have a fitted effect of over 55% in size
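Quantitative HTS format with DMSO vehicle controls; 48 hr drug incubation at 37 C, then 40 min Hoechst staining and scanning imager measurement at 405 nm excitation.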
RORg inh: inhibitors of mouse ROR gamma transcriptional activity. actives 5.4% (n = 310,000). AID 2551. P51450. Potency, µM (highest dose often 53.6 µM), without a hit: at the highest dose activity change, negative = inhibition, usual class: inhibitors. Drosophila S2 Gal4-RORgamma UAS-luciferase reporter, 20 h; further: on the % scale 0 is the no-effect control and ±100 the full control effect; nearly all actives have a fitted effect of over 60% in size
Target sequence (P51450 whole entry, looked up, the tested form may be a part): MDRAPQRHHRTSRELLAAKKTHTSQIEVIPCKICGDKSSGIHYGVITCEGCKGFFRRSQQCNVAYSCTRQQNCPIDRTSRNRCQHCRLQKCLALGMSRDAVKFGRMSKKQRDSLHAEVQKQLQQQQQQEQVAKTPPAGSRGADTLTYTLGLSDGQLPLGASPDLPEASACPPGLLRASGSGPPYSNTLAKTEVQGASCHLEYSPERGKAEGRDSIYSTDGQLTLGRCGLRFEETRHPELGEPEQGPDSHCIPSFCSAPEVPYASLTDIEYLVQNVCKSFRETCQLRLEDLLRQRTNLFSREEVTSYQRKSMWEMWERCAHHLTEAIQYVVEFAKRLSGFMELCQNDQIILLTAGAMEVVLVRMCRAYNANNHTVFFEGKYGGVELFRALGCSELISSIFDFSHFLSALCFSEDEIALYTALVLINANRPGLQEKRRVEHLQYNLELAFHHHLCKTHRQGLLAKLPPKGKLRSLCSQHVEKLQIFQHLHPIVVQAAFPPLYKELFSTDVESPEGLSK
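Read-out: Photinus luciferase luminescence; inhibitors lower reporter signal. Insect Schneider cells with Gal4-ROR gamma fusion under metallothionein promoter, UAS reporter; 700 uM final copper sulfate induction, 20 hr, ambient temperature.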
Gal4-VP16 FLuc: Gal4-VP16 reporter inhibition counter-screen | Drosophila S2 Gal4-VP16 UAS-luciferase, luminescence, 20 h | Potency, µM (doses to about 53.6 µM), for inactives: top-dose activity, negative = inhibition, most hits filed as inhibitors | actives 3.5% (n = 310,000);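 further: Gal4-VP16 expression switched on by copper sulfate through the metallothionein promoter; on the % scale 0 is the no-effect control and ±100 the full control effect; nearly all actives have a fitted effect of over 50% in size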
KB-3-1 tox: kills parental KB-3-1 adenocarcinoma cells | KB-3-1 viability, CellTiter-Glo ATP luminescence, 72 h | Potency, µM (doses to about 46.1 µM), usual class: cytotoxic | actives 1.4% (n = 400,000) | AID 1347075; further: on the % scale 0 is the no-effect control and ±100 the full control effect; nearly all actives have a fitted effect of over 60% in size
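Cytotoxicity measured as CellTiter-Glo luminescence after 72 h at 37 C. Compound titrations were pinned onto drug-naive KB-3-1 parental adenocarcinoma cells grown in DMEM with 10% FBS, and normalized data fitted to concentration-response curves.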
MCF10A rerep: DNA re-replication induction in MCF 10a cells | actives 2.9% (n = 350,000) | Potency, µM (doses to about 46.1 µM), for the others: at the top dose activity, positive = re-replication, actives largely listed as activators | MCF 10A DNA re-replication, Hoechst nuclear intensity, 48 h; further: % of control where 0% means no effect; nearly all actives have a fitted effect of over 50% in size
KB-V1 cytotox: KB-V1 MDR subline cytotoxicity; actives 3.4% (n = 400,000); KB-V1 MDR cells viability, CellTiter-Glo, 72 h; Potency, µM (highest dose often 46.1 µM), most hits filed as cytotoxic; AID 1347076; further: on the % scale 0 is the no-effect control and ±100 the full control effect; nearly all actives have a fitted effect of over 60% in size
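Cytotoxicity toward P-gp-expressing KB-V1 cells was determined as loss of CellTiter-Glo luminescence after 72 h at 37 degrees C. Compounds were tested in quantitative HTS format across a concentration range, with curves fitted to normalized data.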
* = called active by the depositor; i = inactive; ? = inconclusive; / = no result shown. This is a sample that favours compounds with a hit; in the whole collection about 10% have one here. The call rests on the fitted dose curve; in most records, active means well fitted curve in the direction sought with a large enough effect; inconclusive means small, poorly fitted or top-dose-only effect, or another doubt; inactive means no such curve, though single readings can be large; an effect the other way counts as inactive or inconclusive. Potency means the concentration at half of the fitted maximal effect.

SMILES	SW480 rereplic	RORg inh	Gal4-VP16 FLuc	KB-3-1 tox	MCF10A rerep	KB-V1 cytotox
CCCCNC(=O)C1(C)CCN1C(=O)c1cccnc1Oc1ccccc1 (stereo unspecified)	/	/	/	i	/	i
CCc1ccc2oc(-c3cc(N)cc(C)c3O)nc2c1	15%	?	8.9µM*	i	?	i
CCC(=O)Nc1cccc(NC(=S)NC(=O)c2ccc(Cl)cc2Cl)c1	-3%	?	?	?	15%	?
Cc1cnc(CNc2ncncc2-c2ccccc2C)cn1	/	?	15%	/	/	/
Cc1cccnc1N(C(=O)Nc1cccc(Cl)c1)C1=NCC(C)(C)S1	9%	11µM*	-25%	i	29%	?
CCN(CC(=O)Nc1ccccc1Br)C1CCCCC1	0%	14%	5%	i	?	i
COc1cccc(-c2ccc(NC(=O)C3CCCN(Cc4nccn4C)C3)cc2)c1 (stereo unspecified)	-2%	5µM*	?	i	?	?
CCS(=O)(=O)NC(C)C(c1cccs1)N1CCN(c2ccc(OC)cc2)CC1 (stereo unspecified)	-9%	14%	16%	i	2%	i
O=C(Nc1ccccc1-c1ccccc1)c1ccc(Cl)c([N+](=O)[O-])c1	-3%	27%	-1%	16µM*	9.2µM*	i
O=C(NC1=NCCS1)c1cc(-c2cccnc2)nc2ccccc12	0%	11µM*	-1%	i	-4%	?
CSCCC(C(=O)NC(C)(C)C)n1c(-c2ccc(C)cc2)nc2ccccc21 (stereo unspecified)	/	/	/	i	/	?
CCOC(=O)CNC(=O)C(Cc1ccccc1)NS(=O)(=O)c1ccc2c(c1)CCC(=O)N2 (stereo unspecified)	-8%	/	/	i	11%	i
CCN(C(=O)c1oc2ccc(S(=O)(=O)N3CCCCCC3)cc2c1C)c1ccccc1	/	/	/	26µM*	/	i
CN1CCN(S(=O)(=O)c2ccc(NC(=O)c3ccc(Br)s3)cc2)CC1	?	40%	1%	i	15µM*	i
NNC(=O)c1cc(-c2cccs2)nc2ccccc12	?	20µM*	-27%	i	?	i
COc1ccc(NC(=O)CCC2CCCCC2)cc1S(=O)(=O)N1CCCCC1	1%	-21%	-14%	5.2µM*	15%	3.3µM*
Cc1c(-c2nc(-c3ccc4c(c3)[nH]c(=O)n4C)no2)cccc1[N+](=O)[O-]	/	/	/	i	/	i
Oc1[nH]c2c(Cl)cc(Cl)cc2c1N=NC(=S)NCC1CCCO1 (stereo unspecified)	3%	1.3µM*	1.1µM*	5.8µM*	17%	?
COCCNC(=S)N/N=C/c1ccc(N2CCOCC2)cc1	?	?	20µM*	i	1%	i
O=C(NC(NNc1ccc([N+](=O)[O-])cc1)(C(F)(F)F)C(F)(F)F)c1ccccc1Cl	1%	37%	7%	i	?	i
COc1ccccc1N1CCN(C(=S)Nc2ccc3nc(N4CCOCC4)cc(C)c3c2)CC1	?	4.5µM*	?	i	?	i
O=C(COC(=O)c1ccc(F)cc1Cl)NC1CC1	/	/	/	i	/	i
C=C(C(=O)c1ccccc1)C(CC(=O)c1ccccc1)c1ccccc1 (stereo unspecified)	18µM*	?	-91%	?	9.2µM*	?
O=C(Cc1ccc([N+](=O)[O-])cc1)N/N=C/c1ccc([N+](=O)[O-])o1	15%	-22%	?	?	3%	?
COc1ccc(N(C(=O)CCl)C(C(=O)NCCc2ccccc2)c2cccs2)cc1Cl (stereo unspecified)	?	11µM*	-82%	8.2µM*	6.5µM*	13µM*

Screening data as filed in PubChem.
